From PubChem
Mtb BioA inh – M. tuberculosis BioA enzyme inhibitors, primary screen, biochemical, plate reader, single point, HTS. purified M. tuberculosis BioA enzyme. inhibition, % at 9.99 µM. 360,000 compounds, 0.096% hits. AID 602481, 2012; in the data active = inhibition above about 40%
TcdB GH inh – TcdB glycohydrolase inhibitors, primary screen, biochemical, single point, plate reader. Toxin B (Clostridioides difficile), P18177. TcdB glycohydrolase enzymatic assay. inhibition, % at 9.99 µM. 350,000 compounds, 0.24% hits. AID 652162, 2013; in the data active = inhibition above about 10%
PrP 5UTR inh – inhibition of PrP 5' UTR reporter expression; inhibition, % (no concentration beside the values); 340,000 compounds, 0.35% hits; cell-based PrP 5' UTR mRNA reporter, plate reader; AID 488862, 2010; in the data active = inhibition above about 52%; note: 0 = median of the neutral control wells
PfHsp40 rescue – rescue of yeast from PfHsp40 toxicity, primary screen, S. cerevisiae, ATP luminescence; S. cerevisiae expressing PfHsp40, growth rescue; growth rescue, % at 12.5 µM; 340,000 compounds, 0.68% hits; AID 504582, 2011; in the data active = growth rescue above about 28%, passing the limit was not always enough;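 note: yeast W303a lacking pdr1 and pdr3 grown in galactose medium; growth measured after three days at 30 °C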
FadD28 FP inh – inhibitors of FadD28 bisubstrate probe binding, primary screen, biochemical, fluorescence polarization, single point | Mycobacterium tuberculosis FadD28 fatty-acid-AMP ligase | inhibition, % at 12.5 µM | 360,000 compounds, 0.22% hits | AID 588549, 2011; in the data active = inhibition above about 8.5%, passing the limit was not always enough
* marks the source's active call; other numbers are inactive results; ! = repeats disagree. Only some compounds are listed: those with a hit (about 1.1% of all), similar ones and a draw of the others.

Screening S=C(c1cn(Cc2ccccc2)c2ccccc12)N1CCOCC1 returned TcdB GH inh 17*, PrP 5UTR inh -22, PfHsp40 rescue -1 and FadD28 FP inh -2.
`O=C(C[C@H]1C=C[C@H](NS(=O)(=O)c2ccccc2F)[C@@H](CO)O1)NCCCN1CCOCC1` gave Mtb BioA inh -1 and TcdB GH inh 0.
For N#CCCN(CCC#N)C(=O)C1c2ccccc2Oc2ccccc21 the results were Mtb BioA inh -10, TcdB GH inh 1, PrP 5UTR inh -8, PfHsp40 rescue 0 and FadD28 FP inh 11*.
Screening CC(=O)N1CC2(C1)[C@H](c1ccc(-c3ccc(C#N)cc3)cc1)[C@H](CO)N2CCC(F)(F)F returned TcdB GH inh -1.
Screening COC(=O)C1=C(C)NC(C)=C(C(=O)OCC(C)C)C1c1ccccc1[N+](=O)[O-] (centres undefined) returned Mtb BioA inh -2, TcdB GH inh 1, PrP 5UTR inh 20, PfHsp40 rescue 289* and FadD28 FP inh 2.
Screening CC(C)(C)c1ccc(OCc2ccc(C(=O)Nc3cccnc3)o2)cc1 returned Mtb BioA inh 3, TcdB GH inh 2, PrP 5UTR inh -73, PfHsp40 rescue 37* and FadD28 FP inh -3.
`Cc1ccc(CSc2nnc(C(F)(F)F)n2Cc2ccc(F)cc2)cc1` gave Mtb BioA inh 10, TcdB GH inh 1, PrP 5UTR inh -16, PfHsp40 rescue 38* and FadD28 FP inh -4.
Screening N=C(N)c1ccc(N)cc1 returned Mtb BioA inh 0, TcdB GH inh 2, PrP 5UTR inh -11, PfHsp40 rescue 67* and FadD28 FP inh 0.
O=c1[nH]c(CN2CCN(S(=O)(=O)/C=C/c3ccccc3)CC2)nc2cc(Cl)ccc12 was read as Mtb BioA inh -2, TcdB GH inh 1, PrP 5UTR inh -37, PfHsp40 rescue 97* and FadD28 FP inh -2.
Screening CCC1=NN(C(=O)c2ccccc2Br)C(O)(c2ccc(Br)cc2)C1 (centres undefined) returned Mtb BioA inh 2, TcdB GH inh 1, PrP 5UTR inh -26, PfHsp40 rescue 1 and FadD28 FP inh inconclusive.
`CC(C)=CCc1c2c(c3occ(-c4ccc(O)cc4)c(=O)c3c1O)C=CC(C)(C)O2` gave Mtb BioA inh -3, TcdB GH inh -4, PrP 5UTR inh -26, PfHsp40 rescue 39* and FadD28 FP inh -9.
`COc1ccc(NC(=O)Nc2ccc3c(c2)C(=O)N([C@H](C)CO)C[C@H](C)[C@H](CN(C)S(=O)(=O)c2ccc(F)cc2)OCCCC[C@H](C)O3)cc1` gave Mtb BioA inh 1 and TcdB GH inh -1.
Screening CCCCc1ccc(NC(=O)CN(C)CC(=O)Nc2ccccc2Cl)cc1 returned Mtb BioA inh -1, TcdB GH inh -5, PrP 5UTR inh -13, PfHsp40 rescue 36* and FadD28 FP inh -3.
CCCCC(CCCCl)C(=O)Nc1ccccc1 (centres undefined) was read as TcdB GH inh 0, PrP 5UTR inh -15, PfHsp40 rescue 0 and FadD28 FP inh -2.
`FC(F)(F)c1cc(Cl)c2nc(-c3ccccc3)c(Cc3ccsc3)n2c1` gave TcdB GH inh 10*.
`Oc1ccccc1-c1cnc2cccnn12` gave Mtb BioA inh 1, TcdB GH inh 47* and FadD28 FP inh -1.
For CCCCNc1c(-c2cccc(-c3ccc(OC)cc3)c2)nc2cc(C)ccn12 the results were Mtb BioA inh -3, TcdB GH inh -6, PrP 5UTR inh -10, PfHsp40 rescue 8 and FadD28 FP inh -4.
Screening Clc1ccccc1C(c1ccccc1)(c1ccccc1)n1ccnc1 returned Mtb BioA inh -1, TcdB GH inh 1, PrP 5UTR inh -43, PfHsp40 rescue 173* and FadD28 FP inh -6.
COc1ccc(Cl)cc1C(Nc1cccnc1)c1ccc2cccnc2c1O (centres undefined) was read as TcdB GH inh 1, PrP 5UTR inh -17, PfHsp40 rescue 89* and FadD28 FP inh -4.
Screening CCOC(=O)[C@@H]1[C@H]2COc3cc(OC)ccc3[C@H]2N2C(=O)N(c3ccc(C(F)(F)F)cc3)C(=O)[C@]12C returned Mtb BioA inh -1, TcdB GH inh 0, PrP 5UTR inh -3, PfHsp40 rescue 193* and FadD28 FP inh -2.
For O=Cc1ccc2ccc3cccnc3c2n1 the results were Mtb BioA inh 3, TcdB GH inh 1, PrP 5UTR inh -9, PfHsp40 rescue 6 and FadD28 FP inh -5.
Screening C[C@H](CO)N1C[C@H](C)[C@@H](CN(C)Cc2ccc(C(F)(F)F)cc2)OCCCC[C@H](C)Oc2ccc(NC(=O)Nc3ccc(F)cc3)cc2C1=O returned Mtb BioA inh 0 and TcdB GH inh 2.
Screening Cc1noc(C)c1NC(=O)NCC[C@@H]1CC[C@@H](NC(=O)c2ccncc2)[C@H](CO)O1 returned Mtb BioA inh 3 and TcdB GH inh -1.
COc1cc(/C=C2/C(=O)NN(c3ccc(Cl)cc3)C2=O)ccc1OC(=O)c1ccco1 was read as TcdB GH inh -1, PrP 5UTR inh -15, PfHsp40 rescue 12 and FadD28 FP inh 9.3*.
For Cc1ccc(/C=C2\SC(=S)N(C(Cc3ccccc3)C(=O)O)C2=O)cc1 (centres undefined) the results were Mtb BioA inh 6, PrP 5UTR inh -18, PfHsp40 rescue 161* and FadD28 FP inh -6.
CCN(Cc1ccccc1)C(=O)CSc1nc(C)cc(C)c1C#N was read as Mtb BioA inh 2, TcdB GH inh 1, PrP 5UTR inh -36, PfHsp40 rescue 129* and FadD28 FP inh -1.
Screening COc1ccc(-c2cn(CC[C@@H]3CC[C@H](NC(=O)CCN4CCCCC4)[C@H](CO)O3)nn2)cc1 returned Mtb BioA inh -2 and TcdB GH inh -1.
COc1ccc(NC(=O)Nc2ccc3c(c2)CC(=O)N([C@H](C)CO)C[C@@H](C)[C@@H](CN(C)C(=O)Nc2cccc4ccccc24)O3)cc1 was read as Mtb BioA inh 3.
O=C(C[C@@H]1CC[C@@H](NC(=O)C2CCC2)[C@@H](CO)O1)NC1CCCCC1 was read as Mtb BioA inh 3 and TcdB GH inh 0.
`CC(C)(C)C(=O)C(Cl)C(=O)Nc1ccccc1` (centres undefined) gave TcdB GH inh 1, PrP 5UTR inh -9, PfHsp40 rescue 275* and FadD28 FP inh -1.
Screening CCCC(C(=O)NC1CCCC1)N(Cc1ccc2c(c1)OCO2)C(=O)c1snc(C(N)=O)c1N (centres undefined) returned Mtb BioA inh -1, PrP 5UTR inh -16, PfHsp40 rescue -1 and FadD28 FP inh 0.
